Reference: PubChem BioAssay AID1159580 (chemical genetic matrix, 2015)
Screen size: about 5,500 compounds; about 2,000 (36%) were called active. Roughly 18% stayed inconclusive and do not appear here. Cut-off read from the data, not from the text of the source: active = normalized growth mostly below about 0.91 (no sharp cut-off); inconclusive = no clear call, values can overlap the other calls; inactive = mostly above about 0.92. Some of the results follow.

Assay: chemical genetic growth profiling, strain panel (AID 1159580);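 note: tested at 20 µM; growth read once vehicle control cultures reached saturation at 30 °C; 1 = growth at the plate median or of vehicle wells; lower values mean less growth of the strain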
Settings: S. cerevisiae deletion strains, growth OD

Measured: normalized growth

C=C(C)[C@H]1CN[C@H](C(=O)O)[C@H]1CC(=O)O
inactive: locus YAL040C, strain CLN3, active compounds read low 1.02 | locus YCL061C, strain MRC1 (second series), active compounds read low 1 | locus YDR363W, strain ESC2, active compounds read low 1.03 | locus YER002W, strain NOP16, active compounds read low 1.01 | locus YMR307W, strain GAS1, active compounds read low 1 | locus YNL128W, strain TEP1, active compounds read low 1 | locus YNL175C, strain NOP13, active compounds read low 1.02 | locus YNL197C, strain WHI3, active compounds read low 1.02 | locus YNL224C, strain SQS1, active compounds read low 1 | locus YOR083W, strain WHI5 (second series), active compounds read low 1.03
